Most compounds without a hit are left out; they make up all but 14% or so of the library.
USP17 inh: inhibitors of human USP17 deubiquitinase | Ubiquitin carboxyl-terminal hydrolase 17-like protein 5 (Homo sapiens), A8MUK1 | purified USP17, Ub-rhodamine cleavage fluorescence, 3 h | inhibition, % at 50 µM | 47,000 tested, 6.5% active | AID 1645855, 2021
USP8 inh: inhibitors of human USP8 deubiquitinase; 47,000 tested, 4.2% active; inhibition, % at 20 µM; Ubiquitin carboxyl-terminal hydrolase 8 (Homo sapiens), P40818; purified USP8, Ub-rhodamine cleavage fluorescence, 30 min
USP30 inh: inhibitors of human USP30 deubiquitinase. 47,000 tested, 5.3% active. inhibition, % at 25 µM. purified USP30, Ub-rhodamine cleavage fluorescence. Ubiquitin carboxyl-terminal hydrolase 30 (Homo sapiens), Q70CQ3
USP28 inh: inhibitors of human USP28 deubiquitinase | 47,000 tested, 3% active | inhibition, % at 25 µM | purified USP28, Ub-rhodamine cleavage fluorescence, 30 min | Ubiquitin carboxyl-terminal hydrolase 28 (Homo sapiens), Q96RU2
USP10 inh: inhibitors of human USP10 deubiquitinase. purified USP10, Ub-rhodamine fluorescence, 60 min. 47,000 tested, 1.1% active. Ubiquitin carboxyl-terminal hydrolase 10 (Homo sapiens), Q14694. inhibition, % at 20 µM. AID 1645856, 2021
Active calls of the source: *; i = inactive; · = no result given. Rule as the data show it: active = inhibition above about 30%; inactive = the rest.

SMILES | USP17 inh | USP8 inh | USP30 inh | USP28 inh | USP10 inh
Cc1cccc(NC(=O)Cn2cc(S(=O)(=O)N3CCCCCC3)ccc2=O)c1C | 8 | 11 | 9 | 1 | 1
c1ccc(C2CCCN2c2ccccn2)cc1 (centres undefined) | 3 | -2 | 4 | 9 | 4
CC(C)c1ccc(NC(=O)c2cc3ncc(Br)cn3n2)cc1 | 52* | 61* | -38 | -16 | 26
Cc1ccc2c(c1)c(=O)c(C(=O)c1ccccc1)cn2CC(=O)Nc1ccc2c(c1)OCCO2 | 62* | 30 | -5 | -5 | 26
O=C(CC1C(=O)NCCN1C(=O)Nc1ccc(F)cc1F)Nc1ccc(F)cc1 (centres undefined) | 3 | 4 | 5 | 0 | 2
Cn1ccnc1C(=O)NCc1cc(=O)n2c(n1)CNCCC2 | -5 | -5 | -4 | -9 | 0
Cc1cc(-c2noc(-c3ccoc3C)n2)c2ccccc2n1 | 4 | 37* | -93 | 2 | -4
CCC(=O)Nc1nc2ccc(NC(=O)C3CC3)cc2s1 | -1 | 0 | -6 | 2 | 0
COc1ccc([C@H]2Oc3cc(OC)cc(O)c3C(=O)[C@@H]2[C@@H]2C(=O)c3c(O)cc(O)cc3O[C@H]2c2ccc(OC)cc2)cc1 | 41* | 19 | 0 | 9 | 68*
Cc1ccc2nc(C3CN(S(=O)(=O)c4ccccc4F)C3)[nH]c2c1 | -16 | -10 | -37 | -7 | -4
Fc1ccc(-c2nc3cnccn3c2NCc2ccc3c(c2)OCO3)cc1 | -130 | -184 | i | -203 | 3
Cc1ccc(CS(=O)(=O)c2cn(CC(=O)Nc3cccc(F)c3)c3ccccc23)cc1 | 9 | 25 | -38 | 2 | 3
O=C(CNc1ccc(F)c(Cl)c1)Nc1ccc2c(c1)OCCO2 | 17 | 28 | 12 | 64* | 9
CC1=C[C@H]2N(c3ccccc31)[C@H](C(=O)C(C)(C)C)[C@@H](C(=O)c1ccco1)[C@]21C(=O)Nc2ccccc21 | -57 | -84 | -423 | -68 | -7
COCc1nn(C)c2c1CN(S(=O)(=O)Cc1ccccc1F)CC2 | -7 | -2 | -17 | -7 | -2
Cc1ccc(C(=O)Nc2ccc3c(c2)ncn3C)cc1 | 3 | 4 | 8 | 17 | 1
CC(=O)Nc1ccc(S(=O)(=O)NCc2ccc(C(=O)NCCc3ccc(Cl)cc3)cc2)cc1 | 17 | 4 | 96* | 92* | 17
O=C(/C=C/c1ccc(F)cc1)N1CCCc2ccccc21 | 2 | -4 | 16 | 9 | 4
O=C(CCCCn1c(=O)c2ccccc2n(CC(=O)NCCC2=CCCCC2)c1=O)NCc1ccco1 | 10 | 42* | -8 | -3 | 0
Cc1ccc(C)c(NC(=O)COc2coc(CN3CCc4ccccc4C3)cc2=O)c1 | -15 | 1 | -21 | -10 | -3
CC(=O)Nc1cccc(-c2cn3cccc(C)c3n2)c1 | 8 | 13 | 20 | -4 | -2
COc1cccc(NC(=O)c2cn(-c3cc(N4CCCC4)ncn3)cn2)c1 | -49 | -67 | -372 | -43 | -8
Cc1cc(NC(=O)c2[nH]nc3c2CCc2ccccc2-3)no1 | 64* | 24 | -31 | 12 | 8
Cc1ccc(C2=Nc3ccccc3N(CC(=O)Nc3cccc(C)c3C)C(=O)C2)cc1C | 36* | 43* | 34* | 32* | 12
Cc1ccc2c(c1)C(=O)NCC1(CCN(C(=O)Cc3ccccc3F)CC1)O2 | -14 | 0 | -1 | -14 | 3
SMILES | USP17 inh | USP8 inh | USP30 inh | USP28 inh | USP10 inh
Cc1ccc(NC(=O)CSc2nc(C)nc3c2oc2ccccc23)c(C)c1 | 26 | -2 | 32* | 8 | -1
COc1ccc(NC(=O)Cn2cc(C(=O)c3ccc(C)cc3)c(=O)c3ccccc32)cc1 | 85* | 49* | 49* | 41* | 38*
COc1cc(OC)cc(-c2nc(-c3cn(-c4cccc(F)c4)nn3)no2)c1 | 1 | 62* | 65* | 22 | 5
O=C(Cn1c(NCCO)nc2ccccc21)NCC1CCCO1 (centres undefined) | 6 | -19 | 3 | 4 | 0
Oc1cc(OCCN2CCOCC2)ccc1-c1[nH]ncc1-c1ccc(Br)cc1 | · | 76* | -70 | -15 | 2
Cc1ccc(N2CC(C)Cn3c2nc2c3c(=O)n(Cc3ccc(Cl)cc3)c(=O)n2C)cc1 (centres undefined) | -11 | -23 | -3 | -2 | 4
CCN1C(=O)c2cccnc2Sc2cc(NC(=O)CCc3cccc(OC)c3)ccc21 | 4 | -20 | -55 | 44* | -5
O=C(CN1CCc2[nH]c3c(F)c(Cl)ccc3c(=O)c2C1)NCc1ccc2c(c1)OCO2 | 46* | 0 | 32* | 7 | -3
O=C(CSc1n[nH]c(-c2ccncc2)n1)Nc1ccc(F)cc1 | -1 | -1 | 0 | -6 | 1
O=C(CCc1nnc2n(Cc3ccc(F)cc3)c(=O)c3ccccc3n12)N1CCN(c2ccccn2)CC1 | 21 | 5 | 53* | 20 | 6
Cc1ccccc1CN1C(=O)CCC1(C)C(=O)NC1CCCC1 (centres undefined) | · | -1 | 0 | 1 | -1
Cc1cc(Nc2ccc(Cl)cc2)n2nc(-c3ccco3)nc2n1 | 36* | 9 | -163 | 0 | -7
O=C(c1cnc2sccn2c1=O)N1CCN(c2ccc(F)cc2)CC1 | -8 | -9 | -18 | -14 | -1
O=C(Cn1c(=O)[nH]c2ccccc2c1=O)N1CCN(c2ccc(Cl)cc2)CC1 | 8 | 10 | 15 | 8 | -2
Cc1nnc(NC(=O)C2CCN(C(=O)c3cccc(F)c3)CC2)s1 | 0 | 2 | 12 | 10 | 2
O=C(COC(=O)c1ccc2c(=O)n3c(nc2c1)CCCCC3)NCC1CCCCC1 | 55* | 7 | 65* | 41* | -2
CCOC(=O)c1cc2c(ccn2C)n1CC(=O)NC(c1ccccc1)c1ccccc1 | 23 | 65* | -153 | -32 | -5
CCOC(=O)c1ccc(NC(=O)C2CCCN(c3nc(-c4ccc(OC)cc4)no3)C2)cc1 (centres undefined) | 19 | 24 | 37* | 19 | 4
COC(=O)c1ccccc1NC(=O)c1cc2ccccc2c(=O)s1 | 0 | 0 | -3 | -4 | 0
